Results reported in PubChem BioAssay (NCI).
About 79,000 compounds went through this panel and 15% of them were active in at least one assay; those are over-represented in the sample as a whole. Unmarked numbers belong to inactive results. The source made the active and inactive calls. No stated cut-off is given here; in the data, active means growth inhibition above about 70%; inactive means the rest.

Key:
[1] = NCI Yeast Anticancer Drug Screen. Data for the rad50 strain (AID 155);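 further: 0% = growth of vehicle-only cultures of the same strain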; conditions: S. cerevisiae rad50 strain growth inhibition; at 50.0 µM; active compounds read high
Method in brief: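 Vehicle-treated cultures provide the reference for the growth inhibition reported for compound-exposed, repair-deficient yeast.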

[2] = NCI Yeast Anticancer Drug Screen. Data for the mec2-1 strain (AID 157); conditions: S. cerevisiae mec2-1 strain, at 50.0 µM, active compounds read high
Method in brief: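 Strain: mec2-1 (DNA repair/cell cycle alteration). Compound exposure, then growth measured; inhibition expressed relative to vehicle.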

[3] = NCI Yeast Anticancer Drug Screen. Data for the sgs1 mgt1 strain (AID 161);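 further: 0% = growth of cultures given vehicle only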; conditions: S. cerevisiae sgs1 mgt1 strain, at 50.0 µM, active compounds read high
Method in brief: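 Test agents were incubated with a DNA-repair-mutant yeast strain. Growth was then read and compared against vehicle-treated controls.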

[4] = NCI Yeast Anticancer Drug Screen. Data for the cln2 rad14 strain (AID 165);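 further: 0% = growth equal to vehicle treated cultures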; conditions: S. cerevisiae cln2 rad14 strain, at 50.0 µM, active compounds read high
Method in brief: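 Compounds are applied to the cln2 rad14 yeast strain, and growth is then compared with that of vehicle-treated cultures to give inhibition.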

[5] = NCI Yeast Anticancer Drug Screen. Data for the bub3 strain (AID 167); conditions: S. cerevisiae bub3 mutant strain, at 50.0 µM, active compounds read high
Method in brief: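 Mutant yeast screening strain plus compound; vehicle-treated cultures serve as the 0% inhibition reference.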

[6] = NCI Yeast Anticancer Drug Screen. Data for the mlh1 rad18 strain (AID 175); conditions: S. cerevisiae mlh1 rad18 strain growth inhibition; at 50.0 µM; active compounds read high
Method in brief: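 Read-out is yeast growth inhibition, calculated against vehicle-only controls. The compound was applied to a strain engineered with DNA damage repair alterations.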

Compound | growth inhibition [1] | growth inhibition [2] | growth inhibition [3] | growth inhibition [4] | growth inhibition [5] | growth inhibition [6]
COc1ccccc1N=Nc1c(O)n(-c2ccccc2OC)c(=S)n(-c2ccc(I)cc2)c1=O | 96% (active) | 96.2% (active) | 96% (active) | 92.8% (active) | 95.2% (active) | 96.7% (active)
CC(C)(C)OC(=O)C(C1NC2C(=O)OCC2(CO)S1)N1C(=O)c2ccccc2C1=O (stereo not given) | 38.6% | -1.65% | 25.9% | -6.35% | -1.75% | 12.5%
C=CC(O)C(C)C (stereo not given) | 10.7% | -8.35% | -2.55% | -2.95% | -1.55% | 3.1%
COC(=O)c1cc2c(o1)Sc1ccccc1NC2=O | -4.3% | -29.9% | -12.6% | 3.65% | -8.55% | 10.7%
O=C(N/N=C/c1ccccc1)C1CC1 | 9.35% | -10.2% | 10.2% | 8% | 9.35% | 1.85%
Cc1nc2ccc(S(=O)(=O)Nc3ccc(Cl)cc3)cc2c(=O)n1NC(=O)CNc1ccc(Cl)cc1 | 33.3% | 22.4% | 42.2% | 15.6% | 19.9% | 24.2%
O=[N+]([O-])c1cccc(S(=O)(=O)NC2c3ccccc3Oc3ccccc32)c1 | 22% | -3.65% | 26.9% | 21.4% | -10.7% | 24.8%
O=CCCc1ccccc1 | 31.6% | -22.1% | -22.2% | -29.6% | 22% | 56.1%
CCOc1ccc(NC(=O)C(=O)CC(=O)C2=C(C)Nc3ccccc3S2)cc1 | 27.6% | 14.8% | 12.5% | -2.25% | -1% | 28.5%
CC(C)OC(=O)C1=C(C(=O)OC(C)C)CCCC1 | 4.8% | 21.6% | 4.4% | 13.2% | 3.1% | 13.7%
COC(=O)c1cccnc1F | 3.9% | -15.2% | -14.7% | -1.65% | -30.2% | -2.45%
FC(F)(F)c1ccc2c(c1)N(CCCN1CCN(CCN3CCCCC3)CC1)c1ccccc1S2 | 88.9% (active) | 46% | 89% (active) | 27.2% | 87.4% (active) | 91.8% (active)
N#C/C(=N\NC(=O)c1ccccc1)c1ccccc1 | 5.65% | 4.9% | -3.7% | -32.5% | -8.3% | 3.5%
NC(=O)c1ccccc1NC(=O)CCCOc1ccccc1 | -11.5% | 8.35% | 16.8% | -5.8% | -14.3% | 9.2%
CCSC1OC(C(COC(C)=O)OC(C)=O)C(OC(C)=O)C1NC(=O)OCc1ccccc1 (stereo not given) | -0.05% | 5.75% | -4.5% | 7.2% | 1% | -18.1%
COc1cc2c[n+](C)c3c4ccccc4ccc3c2cc1OC | 40.4% | 55.2% | 18.9% | 2.75% | 22.2% | 38.5%
ClCCCCC(Cl)(Cl)Cl | 27.9% | 27.6% | 10.4% | -16.3% | 21.9% | 23.3%
O=C(O)c1ccc(O)c([N+](=O)[O-])c1 | 8.2% | -33.5% | 6.5% | 9% | 6.85% | 27.2%
CC1CC(c2ccccc2)=Nc2ccccc2S1 (stereo not given) | 18.2% | 12.9% | 16.2% | 19.5% | 6.5% | -9.4%
CCn1c(=O)c2c3ccc(OC(C)=O)cc3[nH]c2c2ccc(OC(C)=O)cc21 | -17.9% | -30.5% | -10.9% | 9.35% | 4% | -21.6%
